Test [1] can be described thus: ATG_CRE_CIS: Attagene CIS-FACTORIAL HepG2 Assay for human cAMP Responsive Element (CRE) binding protein 3 (AID 2282926). As to conditions: HepG2 CRE cis-reporter, Attagene multiplexed mRNA; actives raise or lower the signal. Put shortly:
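Induced reporter mRNA from a CRE cis element, measured in HepG2 among many multiplexed units at 24 h. Detection used RT-PCR plus capillary electrophoresis of fluorescent fragments; DMSO served as negative control.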

Test [2] addresses CCAAT/enhancer-binding protein beta (Homo sapiens) (UniProt P17676). Put plainly: ATG_C_EBP_CIS: Attagene CIS-FACTORIAL HepG2 Assay for human CCAAT/Enhancer Binding Protein (C/EBP) beta (AID 2282927). Particulars: HepG2 Attagene cis-factorial transcription factor reporter; actives raise or lower the signal. Put shortly:
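Following a 24 h incubation with test chemical, transfected HepG2 cells yielded RNA whose reporter transcripts were quantified by RT-PCR and fluorescent capillary electrophoresis, with DMSO serving as baseline for bidirectional fitting.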

The nature of test [3]: ATG_CMV_CIS: Attagene CIS-FACTORIAL HepG2 Assay for human CMV (Internal Marker) (AID 2282928).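 Also: endpoint acts as a background internal control marker rather than a target.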 Particulars: HepG2 CMV promoter reporter, transcription factor profiling; actives raise or lower the signal. Put shortly: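 Fluorescence intensity of RT-PCR-derived reporter fragments, resolved by capillary electrophoresis, gives the signal. HepG2 liver cells bearing transfected cis-element reporters were treated 24 h; activity in either direction was fit relative to DMSO-treated controls.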

Test [4] is described as follows: ATG_AP_1_CIS: Attagene CIS-FACTORIAL HepG2 Assay for human Activator Protein 1 (AP-1) (AID 2282931). As to conditions: HepG2 Attagene cis-factorial AP-1 reporter mRNA; actives raise or lower the signal. The method, boiled down: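 HepG2 cells transiently transfected with cis-element-driven reporter transcription units, dosed for 24 hours. Reporter mRNA measured by RT-PCR, 6-FAM labelling, HpaI digestion and capillary electrophoresis. Bidirectional fitting against DMSO baseline.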

The nature of test [5]: ATG_AP_2_CIS: Attagene CIS-FACTORIAL HepG2 Assay for human Activator Protein 2 (AP-2) (AID 2282932). Particulars: HepG2 AP-2 cis-reporter, Attagene transcription factor profiling; actives raise or lower the signal. The method, boiled down:
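Assay in transfected HepG2 with promoter-regulated reporters, 24 h incubation after dosing. Signal is reporter mRNA fluorescence (RT-PCR, capillary electrophoresis), analysed for both increases and decreases relative to DMSO controls.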

The nature of test [6]: ATG_BRE_CIS: Attagene CIS-FACTORIAL HepG2 Assay for human Bone Morphogenetic Protein (BMP) Response Element (BRE) (AID 2282933). As to conditions: HepG2 BMP response element reporter, Attagene transcription factor profiling; actives raise or lower the signal. Put shortly:
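Multiplexed cis-reporter assay, HepG2, 24 h exposure. mRNA from reporter units quantified via RT-PCR/CE; DMSO baseline; bidirectional curve fit.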

The target in test [7] is Transcription factor E2F1 (Homo sapiens) (UniProt Q01094). Put plainly: ATG_E2F_CIS: Attagene CIS-FACTORIAL HepG2 Assay for human E2F Transcription Factor 1 (AID 2282935). Particulars: HepG2 Attagene cis-reporter, E2F reporter RNA transcripts; actives raise or lower the signal. Put shortly:
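In this cis-factorial format, endogenous factor activity drives transfected reporters in HepG2; transcripts collected at 24 h are quantified by fluorescence after RT-PCR and capillary separation.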

Test [8] in a line: ATG_E_Box_CIS: Attagene CIS-FACTORIAL HepG2 Assay for human Enhancer Box (E-box) (AID 2282936). Particulars: HepG2 E-box cis-reporter transcription, actives raise or lower the signal. The method, boiled down: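 Measured 24 h post-dosing in HepG2 cells transfected with multiple cis-regulated reporter units, signal being reporter mRNA induction detected by fluorescent RT-PCR with capillary electrophoresis; gain or loss fitted against DMSO.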

Test [9] in a line: ATG_M_61_CIS: Attagene CIS-FACTORIAL HepG2 Assay for M61 Transcription Factor (Internal Marker) (AID 2282937). Particulars: HepG2 Attagene CIS-FACTORIAL M61 internal marker reporter; actives raise or lower the signal. Put shortly: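 HepG2 cells transiently transfected with multiplexed cis-promoter reporter units reporting endogenous transcription factor activity, measured 24 h after dosing. Reporter mRNA quantified by RT-PCR and capillary electrophoresis; bidirectional fit against DMSO baseline.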

A short description of test [10]: ATG_EGR_CIS: Attagene CIS-FACTORIAL HepG2 Assay for human Early Growth Response 1 (EGR1) (AID 2282938). As to conditions: HepG2 Attagene CIS-FACTORIAL EGR reporter mRNA; actives raise or lower the signal. The method, boiled down: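 HepG2 cells transiently transfected with cis-element-driven multiplexed reporter units, dosed for 24 h. EGR1-element reporter mRNA quantified by RT-PCR, 6-FAM labelling, HpaI digestion and capillary electrophoresis; bidirectional fit versus DMSO.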

Test [11] in a line: ATG_M_19_CIS: Attagene CIS-FACTORIAL HepG2 Assay for M19 Transcription Factor (Internal Marker) (AID 2282939). As to conditions: HepG2 Attagene CIS-FACTORIAL M19 internal marker reporter; actives raise or lower the signal. The method, boiled down:
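Signals come from fluorescence of labelled reporter-specific PCR fragments resolved by capillary electrophoresis, following 24 h treatment of HepG2 cells transfected with cis-promoter reporter units; activity was fitted in both directions relative to DMSO.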

Test [12] is described as follows: ATG_Ets_CIS: Attagene CIS-FACTORIAL HepG2 Assay for human Erythroblast Transformation Specific (ETS) (AID 2282941). Particulars: HepG2 ETS cis-reporter transcription, actives raise or lower the signal. The method, boiled down: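 Multiplexed reporter transcript profiling: HepG2, 24 h treatment, total RNA to cDNA, PCR, 6-FAM labelling, HpaI cut, capillary electrophoresis. Gain- or loss-of-signal fitted against DMSO.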

In test [13] the target is Hepatocyte nuclear factor 3-beta (Homo sapiens) (UniProt Q9Y261). Put plainly: ATG_FoxA2_CIS: Attagene CIS-FACTORIAL HepG2 Assay for human Forkhead box A2 (FOXA2) (AID 2282942). Particulars: HepG2 cis-reporter transcription factor activity, 24 h; actives raise or lower the signal. Put shortly:
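HepG2 transiently transfected with a multiplexed cis-promoter reporter library read endogenous FOXA2 activity. After 24 h compound exposure, reporter mRNA was quantified by RT-PCR, HpaI digestion and capillary electrophoresis. Bidirectional fit against DMSO.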

Test [14] can be described thus: ATG_FoxO_CIS: Attagene CIS-FACTORIAL HepG2 Assay for human Forkhead box O (FoxO) (AID 2282943). Particulars: HepG2 Attagene cis-reporter, FoxO element, mRNA; actives raise or lower the signal. The method, boiled down:
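Values reflect reporter mRNA induction or loss in HepG2 cells 24 h post-dosing, fitted bidirectionally with DMSO as negative control and baseline. Detection used RT-PCR and fluorescence capillary electrophoresis.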

A short description of test [15]: ATG_GATA_CIS: Attagene CIS-FACTORIAL HepG2 Assay for human GATA Binding Protein (AID 2282944). As to conditions: HepG2 GATA cis-element reporter, Attagene multiplex mRNA; actives raise or lower the signal. Put shortly:
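After transfecting HepG2 cells with multiple cis-regulated reporter units, chemicals are dosed for 24 h; isolated RNA undergoes RT-PCR and fluorescent labeling before capillary electrophoresis, with activity expressed against DMSO.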

Test [16] in a line: ATG_GLI_CIS: Attagene CIS-FACTORIAL HepG2 Assay for human Zinc Finger Protein GLI1 (AID 2282945). As to conditions: HepG2, Attagene cis-factorial reporter mRNA, GLI element; actives raise or lower the signal. Put shortly: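 HepG2 cells transiently transfected with cis-promoter multiplexed reporter units report endogenous transcription factor activity. After 24 h chemical exposure, reporter mRNA was quantified by RT-PCR, 6-FAM labelling, HpaI digestion and capillary electrophoresis, with bidirectional fitting against DMSO.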

Test [17] can be described thus: ATG_DR4_LXR_CIS: Attagene CIS-FACTORIAL HepG2 Assay for human Liver X Receptor (LXR), DR4 submotif (AID 2282929). As to conditions: HepG2 Attagene DR4 cis-reporter, mRNA transcription; actives raise or lower the signal. The method, boiled down: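 HepG2 cells were transiently transfected with multiple cis-regulated reporter units and dosed for 24 hours. The DR4 reporter mRNA was quantified by RT-PCR, 6-FAM labelling and capillary electrophoresis. Bidirectional fits used DMSO as baseline.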

For test [18], the target named is Aryl hydrocarbon receptor (Homo sapiens) (UniProt P35869). The test can be described thus: ATG_Ahr_CIS: Attagene CIS-FACTORIAL HepG2 Assay for human Aryl Hydrocarbon Receptor (Ahr) (AID 2282930). Particulars: HepG2 AhR cis-factorial reporter transcription; actives raise or lower the signal. The method, boiled down: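 Values derive from bidirectional fitting against DMSO negative control. Underlying signal: cis-element reporter mRNA in transiently transfected HepG2, harvested 24 h post-dose and measured by RT-PCR plus capillary electrophoresis.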

Test [19] concerns the target Retinoic acid receptor alpha (Homo sapiens) (UniProt P10276). The test can be described thus: ATG_DR5_RAR_CIS: Attagene CIS-FACTORIAL HepG2 Assay for human Retinoic Acid Receptor Alpha (RARE), DR5 submotif (AID 2282934).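 As to AC50: reporter responds to endogenous RAR alpha beta and gamma in HepG2 not RARA alone.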 As to conditions: HepG2 Attagene cis-factorial RARE DR5 reporter, mRNA; actives raise or lower the signal. The method, boiled down:
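Endpoint fitted in both directions relative to DMSO as negative control. It reflects DR5 cis-element reporter mRNA induction in transiently transfected HepG2 cells, measured 24 h after dosing through RT-PCR and fluorescent capillary electrophoresis.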

Test [20] is described as follows: ATG_ERE_CIS: Attagene CIS-FACTORIAL HepG2 Assay for Estrogen Response Element (ERE) (AID 2282940). Particulars: HepG2 ERE cis-reporter, Attagene RNA transcript; actives raise or lower the signal. The method, boiled down: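 Fluorescence of capillary-separated, FAM-labelled reporter cDNA fragments indicates reporter mRNA levels in HepG2 cells exposed to chemicals for 24 h. Transient transfection with cis-regulated units; data fitted in both directions against DMSO.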

The structures appear in SMILES notation. Several values for one entry are separate records, joined by “and”; a condition that tells them apart may be missing. Equal values may be shown once. Some compounds were tested as several samples or in several runs, with calls that do not always agree. Activity calls are given as the source filed them. The calls were made as follows: active = hit-call score of the fitted dose curve at least 0.9, where 1 is the maximum; inactive = score below 0.9.

This is an account of results in PubChem BioAssay (EPA / NIEHS).

The term AC50 denotes the midpoint of the concentration-response curve, whichever way the signal moves.

Aryl hydrocarbon receptor (Homo sapiens), sequence (P35869 whole entry, looked up): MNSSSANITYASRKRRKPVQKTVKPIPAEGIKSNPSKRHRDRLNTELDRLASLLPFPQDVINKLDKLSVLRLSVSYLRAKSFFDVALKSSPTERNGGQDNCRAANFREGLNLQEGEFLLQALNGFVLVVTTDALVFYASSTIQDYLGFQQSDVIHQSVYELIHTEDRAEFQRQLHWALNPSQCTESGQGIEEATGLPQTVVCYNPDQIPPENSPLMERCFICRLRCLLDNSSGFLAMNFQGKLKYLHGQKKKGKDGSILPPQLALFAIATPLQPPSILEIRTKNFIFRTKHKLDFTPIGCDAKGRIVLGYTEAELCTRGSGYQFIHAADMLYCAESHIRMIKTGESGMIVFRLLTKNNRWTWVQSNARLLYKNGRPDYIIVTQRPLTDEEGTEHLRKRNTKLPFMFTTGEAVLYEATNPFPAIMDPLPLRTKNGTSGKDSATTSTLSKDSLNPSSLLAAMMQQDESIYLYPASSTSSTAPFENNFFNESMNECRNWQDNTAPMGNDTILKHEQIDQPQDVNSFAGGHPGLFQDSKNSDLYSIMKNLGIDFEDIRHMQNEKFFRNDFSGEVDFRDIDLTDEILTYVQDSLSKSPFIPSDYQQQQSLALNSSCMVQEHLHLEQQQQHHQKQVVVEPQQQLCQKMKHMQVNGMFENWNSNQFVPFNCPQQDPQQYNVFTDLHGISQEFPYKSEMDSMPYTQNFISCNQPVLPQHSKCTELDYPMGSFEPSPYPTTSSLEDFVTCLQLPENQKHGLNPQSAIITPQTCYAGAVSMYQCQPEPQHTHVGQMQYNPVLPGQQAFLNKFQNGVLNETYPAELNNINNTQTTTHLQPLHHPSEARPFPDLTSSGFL
Retinoic acid receptor alpha (Homo sapiens), sequence (P10276 whole entry, looked up): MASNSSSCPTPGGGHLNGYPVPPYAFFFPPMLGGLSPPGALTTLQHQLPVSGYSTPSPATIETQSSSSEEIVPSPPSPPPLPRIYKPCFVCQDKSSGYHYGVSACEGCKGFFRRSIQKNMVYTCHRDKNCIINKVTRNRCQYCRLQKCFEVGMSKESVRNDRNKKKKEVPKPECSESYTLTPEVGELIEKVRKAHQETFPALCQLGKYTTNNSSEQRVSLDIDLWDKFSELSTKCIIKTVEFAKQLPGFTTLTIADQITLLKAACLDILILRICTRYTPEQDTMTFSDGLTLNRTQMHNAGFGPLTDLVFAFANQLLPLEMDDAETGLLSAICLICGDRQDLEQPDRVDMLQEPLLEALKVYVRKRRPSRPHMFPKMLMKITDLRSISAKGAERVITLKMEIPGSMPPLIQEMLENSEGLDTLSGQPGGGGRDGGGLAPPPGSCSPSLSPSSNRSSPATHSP
Hepatocyte nuclear factor 3-beta (Homo sapiens), sequence (Q9Y261 whole entry, looked up): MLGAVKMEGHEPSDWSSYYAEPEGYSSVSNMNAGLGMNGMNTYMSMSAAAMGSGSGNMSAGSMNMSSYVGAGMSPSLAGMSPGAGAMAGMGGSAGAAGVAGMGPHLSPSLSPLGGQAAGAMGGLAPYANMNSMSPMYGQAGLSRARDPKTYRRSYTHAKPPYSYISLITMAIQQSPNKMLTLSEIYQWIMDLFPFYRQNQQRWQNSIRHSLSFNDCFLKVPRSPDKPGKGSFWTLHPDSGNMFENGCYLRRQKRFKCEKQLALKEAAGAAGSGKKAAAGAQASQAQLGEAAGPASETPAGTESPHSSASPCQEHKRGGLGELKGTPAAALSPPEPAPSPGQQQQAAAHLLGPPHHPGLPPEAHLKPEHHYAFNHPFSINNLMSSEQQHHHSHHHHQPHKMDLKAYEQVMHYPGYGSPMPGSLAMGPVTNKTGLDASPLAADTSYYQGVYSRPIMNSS
Transcription factor E2F1 (Homo sapiens), sequence (Q01094 whole entry, looked up): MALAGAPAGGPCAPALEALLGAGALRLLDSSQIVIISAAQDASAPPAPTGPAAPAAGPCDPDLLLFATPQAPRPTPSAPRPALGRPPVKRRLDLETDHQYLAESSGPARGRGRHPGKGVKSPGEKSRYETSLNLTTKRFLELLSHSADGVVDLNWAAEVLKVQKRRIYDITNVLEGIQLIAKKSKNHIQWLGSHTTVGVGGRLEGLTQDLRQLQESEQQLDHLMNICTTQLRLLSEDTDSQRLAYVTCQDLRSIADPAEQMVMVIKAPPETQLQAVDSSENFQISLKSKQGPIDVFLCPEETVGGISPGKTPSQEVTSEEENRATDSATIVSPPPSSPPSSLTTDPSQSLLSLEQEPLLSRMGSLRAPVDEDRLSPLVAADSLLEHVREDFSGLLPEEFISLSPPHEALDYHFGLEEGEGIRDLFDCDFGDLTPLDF
CCAAT/enhancer-binding protein beta (Homo sapiens), sequence (P17676 whole entry, looked up): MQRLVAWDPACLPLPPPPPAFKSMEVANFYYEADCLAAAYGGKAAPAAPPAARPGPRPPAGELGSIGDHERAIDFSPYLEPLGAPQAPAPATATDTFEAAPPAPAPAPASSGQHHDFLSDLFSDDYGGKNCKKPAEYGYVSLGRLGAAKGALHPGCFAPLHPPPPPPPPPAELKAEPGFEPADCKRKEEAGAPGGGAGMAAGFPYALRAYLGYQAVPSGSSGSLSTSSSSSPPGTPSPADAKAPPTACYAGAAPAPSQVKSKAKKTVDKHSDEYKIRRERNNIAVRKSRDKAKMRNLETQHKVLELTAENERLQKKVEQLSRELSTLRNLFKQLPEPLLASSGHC

In the case of `CC/C(=C(/CC)c1ccc(O)cc1)c1ccc(O)cc1`, the AC50 was 15.9 µM (active) in test [1]; 18 µM (active) and 15.4 µM (active) in [3]; 13.8 µM (active) and 11.1 µM (active) and 14.4 µM (active) in test [4]. Besides, the outcome in [1], in test [2], in test [3], in test [4], in [5] and in test [6] was inactive. For the same molecule, the outcome in test [7], in test [8], in test [9], in test [10], in [11] and in test [12] was inactive. Moreover, the result in test [13], in test [14], in test [15] and in test [16] was inactive.

In the case of `Cc1cc2c(cc1C(F)(F)F)N(C(=O)Nc1ccc(Oc3cccnc3C)nc1)CC2`, the result in test [1], in test [2], in test [3], in test [17], in [18] and in [4] was inactive. Further, the outcome in test [5], in [6], in test [8], in test [9], in test [10] and in [11] was inactive. Further, the molecule was called inactive in test [20], in test [12], in [13], in test [14], in test [15] and in test [16]. For the same molecule, the AC50 in test [19] is 0.967 µM (active).

As to `Cc1ccc(C(C)C)cc1`, the molecule was called inactive in [1], in [2], in test [3], in test [17], in test [18] and in test [4]. Moreover, the molecule was classed as inactive in [5], in test [6], in test [19], in test [7], in test [8] and in test [9]. The molecule was called inactive in [11], in test [20], in [12], in test [13], in [14] and in [15]. For the same molecule, in test [16], the result was inactive.

For `O=c1ccc2ccccc2o1`, the molecule was classed as inactive in test [1], in test [2], in test [3], in test [17], in test [18] and in [4]. The result in test [5], in [6], in test [19], in test [7], in test [8] and in test [9] was inactive. The outcome in [10], in [11], in [20], in [12], in test [13] and in [14] was inactive. Moreover, the call in test [15] and in test [16] was inactive.

For the molecule `CC[C@@H]1C[C@H](N(Cc2cc(C(F)(F)F)cc(C(F)(F)F)c2)C(C)=O)c2cc(C(F)(F)F)ccc2N1C(=O)OC(C)C`, the result in test [1], in test [2], in test [3], in [17], in test [18] and in test [4] was inactive. For the same molecule, the outcome in test [5], in test [6], in [7], in test [8], in [9] and in [11] was inactive. Besides, the outcome in [20], in test [12], in test [13], in [14], in test [15] and in test [16] was inactive. The AC50 in [19] is 0.362 µM (active).
